PubChem BioAssay AID1053143 (Broad Institute, 2014)
The campaign covered roughly 3,400 compounds. About 120 (3.5%) were called active. Not all results are given here. Entries that show only a call come without a potency. Potency and affinity values are given separately. Values without a mark were called inactive. How the calls were made is not given here.

assay: HepG2 cell cytotoxicity, dose response, cytotoxicity control, ATP luminescence, cherry-pick, activator set 2 (AID 1053143); conditions: HepG2 viability, CellTiter-Glo ATP luminescence, 72 h; series mostly up to 26 µM

**Q.** For `CN(C)C(=O)c1ccc(-c2cc(C(F)(F)F)nn2C)s1`, which activity change, negative = cytotoxicity is on record?
**A.** inactive

**Q.** Which activity change, negative = cytotoxicity does the source give for `O=C(COc1ccc(Cl)cc1)Nc1ncc([N+](=O)[O-])s1` here?
**A.** inactive

**Q.** With `Cc1ccnc(NC(=O)c2ccc([N+](=O)[O-])s2)c1` as the molecule, how does the activity change, negative = cytotoxicity read?
**A.** inactive

**Q.** For `Brc1ccccc1-c1nc2c3ccccc3ncn2n1`, which activity change, negative = cytotoxicity is on record?
**A.** inactive

**Q.** With `Cc1nc2nc(-c3cccs3)cn2nc1C` as the molecule, how does the activity change, negative = cytotoxicity read?
**A.** inactive

**Q.** With `O=c1[nH]c2ccccc2nc1-c1cccs1` as the molecule, how does the activity change, negative = cytotoxicity read?
**A.** inactive

**Q.** Which activity change, negative = cytotoxicity does the source give for `COc1ccc(-c2ccc(SCC(=O)Nc3cc(C)on3)nn2)cc1OC` here?
**A.** inactive

**Q.** With `Cc1ccc(C(=O)OCC(=O)c2ccccc2)cc1` as the molecule, how does the activity change, negative = cytotoxicity read?
**A.** inactive

**Q.** With `Cc1nc(SCC(=O)c2cccs2)c2oc3ccccc3c2n1` as the molecule, how does the activity change, negative = cytotoxicity read?
**A.** inactive

**Q.** For `COc1ccccc1/C=C/C(=O)Oc1cccc2cccnc12`, which activity change, negative = cytotoxicity is on record?
**A.** inactive

**Q.** For `O=C(/C=C/c1ccco1)Nc1cccnc1`, which activity change, negative = cytotoxicity is on record?
**A.** inactive

**Q.** For `CCc1ccc(NC(=O)c2cccnc2)cc1`, which activity change, negative = cytotoxicity is on record?
**A.** inactive

**Q.** For `CS(=O)(=O)N1CCc2nc(-c3ccccc3)sc2C1`, which activity change, negative = cytotoxicity is on record?
**A.** inactive

**Q.** With `Cc1ccc(/C=N/NC(=O)c2ccco2)cc1` as the molecule, how does the activity change, negative = cytotoxicity read?
**A.** inactive

**Q.** With `CCCC(=O)Nc1sc(C(=O)Nc2cccc(N)c2)c(C)c1C(=O)OC` as the molecule, how does the activity change, negative = cytotoxicity read?
**A.** inactive

**Q.** For `Cc1ccc(CCC(=O)Nc2ccccc2F)s1`, which activity change, negative = cytotoxicity is on record?
**A.** inactive

**Q.** Which activity change, negative = cytotoxicity does the source give for `COc1ccc(NC(=O)c2c(NC(=O)CCC(=O)O)sc(-c3ccccc3)c2C)cc1` here?
**A.** inactive

**Q.** For `O=C(Nc1ccccc1F)Nc1ccccc1F`, which activity change, negative = cytotoxicity is on record?
**A.** inactive

**Q.** For `c1ccc(Cn2c(-c3ccco3)nc3nc4ccccc4nc32)cc1`, which activity change, negative = cytotoxicity is on record?
**A.** inactive

**Q.** With `Cc1scc(C(=O)N/N=C/c2ccc(Cl)s2)c1C` as the molecule, how does the activity change, negative = cytotoxicity read?
**A.** inactive

**Q.** For `COc1ccc(-c2cn3cccc(C)c3n2)cc1Br`, which activity change, negative = cytotoxicity is on record?
**A.** inactive

**Q.** With `C=CCSc1cc(C)nc2c(-c3ccccc3)cnn12` as the molecule, how does the activity change, negative = cytotoxicity read?
**A.** inactive

**Q.** With `CC(C)(C)c1cc(NCCCn2ccnc2)n2ncc(-c3ccccc3)c2n1` as the molecule, how does the activity change, negative = cytotoxicity read?
**A.** inactive

**Q.** With `O=c1c2ccccc2nc2c3ccccc3c(NCc3ccccn3)nn12` as the molecule, how does the activity change, negative = cytotoxicity read?
**A.** -3.53% [at 6 µM]

**Q.** For `Cc1cc(C)n(-c2cc(C(C)(C)C)nc3c(-c4ccccc4)cnn23)n1`, which activity change, negative = cytotoxicity is on record?
**A.** inactive

**Q.** For `CN(C)c1ccc(C#Cc2ccc3cc(CCCO)oc(=O)c3c2)cc1`, which activity change, negative = cytotoxicity is on record?
**A.** inactive

**Q.** For `Cc1ccc(-n2nc3c(n2)/C(=N/O)CC/C3=N\O)cc1`, which activity change, negative = cytotoxicity is on record?
**A.** inactive

**Q.** With `CCCCCC(=O)Nc1nc2ccccc2[nH]1` as the molecule, how does the activity change, negative = cytotoxicity read?
**A.** inactive

**Q.** For `Cc1ccc(-c2csc(NC(=O)c3cccc(C)c3)c2C(=O)O)cc1`, which activity change, negative = cytotoxicity is on record?
**A.** inactive

**Q.** Which activity change, negative = cytotoxicity does the source give for `N/C(=N\OC(=O)COc1ccccc1)c1ccccn1` here?
**A.** inactive

**Q.** Which activity change, negative = cytotoxicity does the source give for `CCCCNc1c(-c2ccc(SC3CCCCC3)cc2)nc2ccccn12` here?
**A.** inactive

**Q.** Which activity change, negative = cytotoxicity does the source give for `O=c1[nH]c(/C=C/c2ccc(Br)cc2)nc2ccccc12` here?
**A.** inactive

**Q.** Which activity change, negative = cytotoxicity does the source give for `c1ccc([C@H]2CN3C(=N2)Sc2ccccc23)cc1` here?
**A.** inactive

**Q.** Which activity change, negative = cytotoxicity does the source give for `O=C(NC1CCCCC1)c1cc(-c2cccs2)on1` here?
**A.** inactive

**Q.** For `O=C(NC1CCCC1)c1cc(-c2ccc(Cl)cc2)on1`, which activity change, negative = cytotoxicity is on record?
**A.** inactive

**Q.** For `COc1cc2nn(-c3ccccc3N)nc2cc1OC`, which activity change, negative = cytotoxicity is on record?
**A.** inactive

**Q.** With `Cc1ccc(NC(=O)c2sccc2C)nc1` as the molecule, how does the activity change, negative = cytotoxicity read?
**A.** inactive

**Q.** For `CCOC(=O)c1sc(NC(=O)Nc2ccc(Cl)cc2)nc1C`, which activity change, negative = cytotoxicity is on record?
**A.** inactive

**Q.** For `Cc1csc(NC(=O)Nc2cccc(Cl)c2)n1`, which activity change, negative = cytotoxicity is on record?
**A.** inactive

**Q.** With `CCOC(=O)c1sc(NC(=O)C2CCC2)cc1C` as the molecule, how does the activity change, negative = cytotoxicity read?
**A.** inactive

**Q.** For `Cc1ccc(C(=O)/C=C/Nc2ccccc2C(N)=O)cc1`, which activity change, negative = cytotoxicity is on record?
**A.** inactive

**Q.** With `Cn1cccc1C(=O)Nc1ccc(N2CCOCC2)cc1` as the molecule, how does the activity change, negative = cytotoxicity read?
**A.** inactive

**Q.** With `COc1cccc2nc3cc(C)c(C)cc3nc12` as the molecule, how does the activity change, negative = cytotoxicity read?
**A.** inactive

**Q.** With `CCCC1CCC(c2ccc(OCC)cc2)=CC1=O` (centres undefined) as the molecule, how does the activity change, negative = cytotoxicity read?
**A.** inactive

**Q.** Which activity change, negative = cytotoxicity does the source give for `Cc1ccc2nc(SCC(=O)c3ccc(O)cc3O)[nH]c2c1` here?
**A.** inactive

**Q.** With `Fc1ccccc1COc1ccc(/C=N/n2cnnc2)cc1` as the molecule, how does the activity change, negative = cytotoxicity read?
**A.** inactive

**Q.** With `Fc1ccccc1Cn1nnc(-c2ccc3c(c2)OCO3)n1` as the molecule, how does the activity change, negative = cytotoxicity read?
**A.** inactive

**Q.** For `CCN1C(=O)S/C(=C\c2ccc(N3CCOCC3)cc2C)C1=O`, which activity change, negative = cytotoxicity is on record?
**A.** inactive

**Q.** Which activity change, negative = cytotoxicity does the source give for `Cn1c(=NC(=O)c2cnccn2)sc2ccccc21` here?
**A.** inactive

**Q.** Which activity change, negative = cytotoxicity does the source give for `O=C(Nc1nc2c(F)cccc2s1)c1ccco1` here?
**A.** inactive

**Q.** With `Cc1sc(NC(=O)C2CCCCC2)c(C#N)c1-c1ccccc1` as the molecule, how does the activity change, negative = cytotoxicity read?
**A.** inactive

**Q.** With `COc1ccc2oc(C(=O)Nc3ccccn3)c(C)c2c1` as the molecule, how does the activity change, negative = cytotoxicity read?
**A.** inactive

**Q.** With `CCOc1ccc2oc(C(=O)Nc3nccs3)c(C)c2c1` as the molecule, how does the activity change, negative = cytotoxicity read?
**A.** inactive

**Q.** For `COc1ccc(N=C2SC(CC(=O)Nc3ccccc3)C(=O)N2Cc2ccco2)cc1` (centres undefined), which activity change, negative = cytotoxicity is on record?
**A.** inactive
